A selection: hits, their analogues and other compounds. The true share with any hit is near 3.5%.
Autofluor counter: compound fluorescence in toxin protease inhibitor counterscreen; hit rate 3.1% among 360,000; fluorescence intensity (test concentration not listed); compound autofluorescence counterscreen, microsphere flow cytometry; hits give high values; in the data active means fluorescence intensity above about 16000; inconclusive means no clear call, values can overlap the other calls
Anthrax LF prot: blocks Bacillus anthracis lethal factor protease; P15917; multiplex microsphere protease cleavage assay, LF; inhibition, % at 10 µM; hit rate 0.12% among 360,000; AID 588501; further: plate controls were buffer without enzyme for full effect and enzyme alone for no effect
Target sequence (P15917 whole entry, looked up): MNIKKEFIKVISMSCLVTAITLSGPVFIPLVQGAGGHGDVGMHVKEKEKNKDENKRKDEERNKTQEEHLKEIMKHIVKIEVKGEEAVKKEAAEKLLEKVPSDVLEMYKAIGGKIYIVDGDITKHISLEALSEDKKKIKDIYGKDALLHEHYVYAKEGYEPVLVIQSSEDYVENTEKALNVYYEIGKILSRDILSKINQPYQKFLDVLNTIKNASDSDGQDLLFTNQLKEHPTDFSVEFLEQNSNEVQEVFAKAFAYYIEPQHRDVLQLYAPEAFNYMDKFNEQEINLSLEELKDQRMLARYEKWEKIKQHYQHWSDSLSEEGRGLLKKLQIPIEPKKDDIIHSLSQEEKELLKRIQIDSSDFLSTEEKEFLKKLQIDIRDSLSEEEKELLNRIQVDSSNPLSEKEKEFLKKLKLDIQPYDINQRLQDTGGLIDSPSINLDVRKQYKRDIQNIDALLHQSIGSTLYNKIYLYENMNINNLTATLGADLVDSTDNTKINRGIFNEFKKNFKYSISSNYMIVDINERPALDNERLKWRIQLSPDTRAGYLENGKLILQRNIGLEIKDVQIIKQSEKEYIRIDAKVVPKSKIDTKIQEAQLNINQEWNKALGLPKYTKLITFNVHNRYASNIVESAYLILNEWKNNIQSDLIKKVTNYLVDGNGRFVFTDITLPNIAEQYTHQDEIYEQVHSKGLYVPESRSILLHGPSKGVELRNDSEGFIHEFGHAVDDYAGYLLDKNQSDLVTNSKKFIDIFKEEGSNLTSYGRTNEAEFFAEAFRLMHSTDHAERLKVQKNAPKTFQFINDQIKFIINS
BoNT-F LC inh: blocks Botulinum neurotoxin F light chain protease; Multiplex microsphere protease cleavage assay, flow cytometry; inhibition, % at 10 µM; hit rate 0.22% among 360,000; AID 588497; in the data active means inhibition above about 35%, passing the limit was not always enough; inconclusive means no clear call, values can overlap the other calls; further: plate controls were buffer without enzyme for full effect and enzyme alone for no effect
BoNT-A LC inh2: blocks Botulinum neurotoxin A light chain protease; multiplex microsphere protease substrate cleavage, flow cytometry; inhibition, % at 10 µM; hit rate 0.17% among 360,000; AID 588499; further: plate controls were buffer without enzyme for full effect and enzyme alone for no effect
* hit, by the source's call; ? = inconclusive. Unless noted, no stated cut-off is given here; in the data, active means inhibition above about 30%; inconclusive means no clear call, values can overlap the other calls; inactive means below that.

SMILES	Autofluor counter	Anthrax LF prot	BoNT-F LC inh	BoNT-A LC inh2
Cc1cc(C(=O)NCc2ccccc2Br)no1	21781*	-1	-3	?
COCc1cc(C)nc(Nc2ccccc2C)c1C#N	20149*	0	2	?
O=C(C1Cc2ccccc2CN1S(=O)(=O)c1cccs1)N1CCCCC1 (stereo not drawn)	25075*	-4	-7	-6
CCCCN(CCCC)C1=Nc2ccccc2N/C1=C(/C#N)C(=O)OCC	2940	40*	34	65*
O=C(COC(=O)c1cc([N+](=O)[O-])ccc1N1CCOCC1)Nc1c(Cl)cccc1C(F)(F)F	5533	-2	2	-2
Cc1ccc2c(c1)N(CC(=O)N1CCCc3ccccc31)C(=O)CO2	16620*	-4	-1	-1
O=[N+]([O-])c1nn(-c2cccc(Cl)c2)n(O)c1=NCc1cccnc1	2385	1	35*	3
CCOC(=O)CCCCC(=O)c1[nH]c(=O)[nH]c1C[n+]1ccc(C)cc1	4458	-3	-2	0
Cc1cccc(NC(=O)C2CCN(c3nccc(C)n3)CC2)c1	20388*	-12	-4	?
Cc1cccn2c(=O)c(/C=C(\C#N)S(=O)(=O)c3ccccc3)c(N3CCC(C(N)=O)CC3)nc12	18714*	1	6	5
Cc1cccc(C(=O)O/N=C(\N)c2ccc(Br)cc2)c1	3527	7	-4	0
N#Cc1cc2c(nc1SCC(=O)Nc1cc(Cl)ccc1Cl)C1CCN2CC1	20370*	2	-2	?
Cc1cc(N2CCN(C(=O)c3ccco3)CC2)n2nc(-c3cccc(Cl)c3)cc2n1	16545*	1	1	?
COC(=O)c1ccc(C2C(C(=O)OCC(C)C)=C(C)N=C3SCCC(=O)N32)cc1 (stereo not drawn)	22462*	-3	-1	0
CC(C)CCn1cnc2c(NCc3ccccc3)ncnc21	24204*	-2	-4	-2
COc1cccc(F)c1C(C[N+](=O)[O-])c1c(N)n(C)c(=O)n(C)c1=O (stereo not drawn)	3017	-4	-6	-1
COc1cc(NC(=O)c2ccc(NC3=NC4CS(=O)(=O)CC4S3)cc2)cc(OC)c1OC (stereo not drawn)	5541	-8	-5	-1
CC(C)CNc1nc(NC(C)(C)C)nc(Oc2ccc(=O)[nH]n2)n1	4466	3	-1	0
O=C(NCCOc1nc(N2CCOCC2)nc(N2CCOCC2)n1)Nc1ccc(Cl)cc1	11489	-4	0	-1
CC(OC(=O)Nc1ccccc1)C(=O)OC1CCCCC1 (stereo not drawn)	3079	-7	-2	0
COc1ccc(NC(=O)c2cc(-c3ccc(C)cc3)on2)cc1OC	3021	-16	?	1
S=C(Nc1ccc(Cl)c(Cl)c1)NC1CCCCC1	21140*	1	-5	-2
C=CC(=O)N1c2ccccc2Sc2ccc(NC(=O)OCC)cc21	3047	-1	0	0
C=CCn1c(SCCOC)nc2c1c(=O)[nH]c(=O)n2C	5617	-4	-1	0
c1ccc(OCCNc2ccn3nc(-c4cccs4)cc3n2)cc1	4202	-6	-6	0
SMILES	Autofluor counter	Anthrax LF prot	BoNT-F LC inh	BoNT-A LC inh2
CN(CC(=O)Nc1cccc(F)c1)C(=O)c1ccccc1-n1cnnn1	?	-2	?	5
COc1cc(C2=NOC(C(=O)Nc3ccc4c(c3)OCO4)C2)cc(OC)c1OC (stereo not drawn)	3272	-12	-33	1
COc1cccc(CN2CCN(c3cccc(C(F)(F)F)c3)CC2)c1OC	16287*	-5	-5	-1
CN(CC(=O)N1CCCC1)S(=O)(=O)c1cc(Cl)ccc1Cl	22425*	0	-6	?
COc1ccc(C2CC(=O)c3c(C)nc(N4CCN(c5ccccc5)CC4)nc3C2)cc1 (stereo not drawn)	8939	-3	17	1
CC(C)(C)OC(=O)N1CC(O)CC1C(=O)OCC(=O)c1ccc(Cl)cc1 (stereo not drawn)	20684*	-4	8	7
O=C(NC1CCCc2ccccc21)C1CCN(c2nnc(-n3cccc3)s2)CC1 (stereo not drawn)	5338	-5	3	0
CCSc1ccccc1C(=O)NCc1ccco1	24013*	-3	-3	-2
Cc1ccccc1OC(=O)C1C(c2ccccc2)C(C(=O)O)C1c1ccccc1 (stereo not drawn)	20251*	3	12	6
Cn1nc(C(F)(F)F)c(/C=N/OC(=O)c2ccccc2)c1SCc1ccc(Cl)cc1	21079*	-2	-1	-1
Cc1scc(C(=O)N2CCN(c3ccc(Cl)cc3)CC2)c1C	3224	-4	5	0
CCOC(=O)c1[nH]c2ccc(Cl)cc2c1NC(=O)c1nonc1C	23712*	-1	-2	-2
C=CCNC(=O)CCCc1ccccc1	23759*	-1	-2	0
CCOc1cccc(CNCCNC(=O)c2nonc2N)c1	22612*	1	-5	0

Screens: PubChem BioAssay, NMMLSC
